Assay [1] in a line: CCTE_Shafer_MEA_acute_per_burst_spike_number_mean: CCTE's Neural Acute Assay for Average Number of Spikes Per Burst, Shafer Lab (AID 2284015).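 Also: hits are decreases in mean spikes per burst versus baseline.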 An outline of the steps: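 We recorded spontaneous network firing of rat cortical neurons for 40 min before and 40 min during exposure to compound at 0.03-40 uM, at 37 C. Spikes were detected adaptively at 8x rms noise, and the change in average spikes per burst was fitted against DMSO.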

Assay [2] is described as follows: CCTE_Shafer_MEA_acute_interburst_interval_mean: CCTE's Neural Acute Assay for Mean Interburst Interval, Shafer Lab (AID 2284016).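 Also: percent change of mean interburst interval versus each well's own pre-dose baseline; curves fitted for decrease in interburst interval relative to DMSO.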 The method in brief: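 MEA recording of spontaneous network bursting in primary rat cortical cultures; mean interburst interval was compared before and after a 40-min compound exposure (0.03-40 uM) and expressed as percent change, relative to DMSO.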

The nature of assay [3]: CCTE_Shafer_MEA_acute_burst_percentage_mean: CCTE's Neural Acute Assay for Percentage of Spikes in a Burst, Shafer Lab (AID 2284017).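 As to AC50: curve fitted for loss of signal so potency reflects decreased burst percentage.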 The method in brief:
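Compounds were tested at 0.03-40 uM on primary rat cortical neuron networks grown over microelectrodes, with at least three wells per compound. Spontaneous firing was recorded for 40 min before and 40 min after dosing, and the change in burst percentage was computed per well.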

Assay [4] is described as follows: CCTE_Shafer_MEA_acute_per_network_burst_spike_number_mean: CCTE's Neural Acute Assay for Average Number of Spikes in a Network Burst, Shafer Lab (AID 2284019). The method in brief:
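Rat cortical cultures, DIV 13/15; spike threshold 8x rms noise, 300-5000 Hz band-pass, 12.5 kHz sampling; wells need >/= 10 active electrodes. Compound 0.03-40 uM, 40 min, 37 C; % change vs own baseline, DMSO negative control.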

The nature of assay [5]: CCTE_Shafer_MEA_acute_per_network_burst_spike_number_std: CCTE's Neural Acute Assay for Standard Deviation of Number of Spikes in a Network Burst, Shafer Lab (AID 2284020).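 Also: fitted for decrease in spike-number SD versus DMSO so actives lower it.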 An outline of the steps: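 Rat cortical cultures, DIV 13/15, 37 C; 20-min stabilisation, 40-min baseline, compound 0.03-40 uM, 40-min re-record. Spikes detected at 8x rms noise (300-5000 Hz band-pass). Readout: % change from baseline in per-burst spike-number SD.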

Assay [6] is described as follows: CCTE_Shafer_MEA_acute_network_burst_percentage: CCTE's Neural Acute Assay for Percentage of Network Bursts, Shafer Lab (AID 2284022).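 Also: curves fitted for loss so actives lower network burst percentage.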 An outline of the steps: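 Network burst percentage (spikes in network bursts divided by total spikes) recorded at 37 C over 40 min baseline and 40 min after compound, 0.03-40 uM, in rat cortical cultures at DIV 13 or 15. Analysed as percent change from baseline versus DMSO.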

Assay [7] can be described thus: CCTE_Shafer_MEA_acute_cross_correlation_area: CCTE's Neural Acute Assay for Area of Cross Correlation, Shafer Lab (AID 2284024).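 Also: rat primary cortical neuron networks on 48-well MEA at DIV 13 or 15 with 40 min exposure; area under pooled inter-electrode spike cross-correlation near zero lag as percent change from own baseline; curves fitted for loss of cross-correlation area so actives lower synchrony.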 An outline of the steps:
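Percent change in well-wide cross-correlation area (window around zero lag) between 40 min baseline and 40 min post-compound recordings, 37 C; rat cortical cultures on MEA at DIV 13 or 15, dosed 0.03-40 uM, wells needing >/= 10 active electrodes.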

The nature of assay [8]: CCTE_Shafer_MEA_acute_cross_correlation_HWHM: CCTE's Neural Acute Assay for Cross Correlation at Half Width at Half Maximum, Shafer Lab (AID 2284026).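 Also: percent change per well from pre-dose baseline in spike cross-correlogram half width; hits are a decrease in cross-correlogram half width relative to DMSO.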 An outline of the steps:
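Per-well percent change in cross-correlogram half width at half maximum, derived from 40-min recordings before and after compound (0.03-40 uM) at 37 C. Cultures were rat cortical neurons, DIV 13 or 15, with adaptive spike detection at 8x rms.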

The nature of assay [9]: CCTE_Shafer_MEA_acute_synchrony_index: CCTE's Neural Acute Assay for Synchrony, Shafer Lab (AID 2284027).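 Also: network synchrony index of spontaneous spiking in primary rat cortical neurons on MEAs; fitted for loss of signal so actives lower synchrony relative to DMSO.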 The method in brief:
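Plates equilibrated 20 min at 37 C, baseline recorded 40 min, compound (0.03-40 uM) added, then 40 min more recorded. Cells: primary rat cortical neurons, DIV 13 or 15. Per-well synchrony index change analysed in negative direction against DMSO.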

Assay [10] is described as follows: CCTE_Shafer_MEA_dev_firing_rate_mean: CCTE's Neural Network Formation Assay for Mean Firing Rate, Shafer Lab (AID 2284031). An outline of the steps:
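Steps: seed rat cortical cells (1.5 x 10^5/well) with laminin on PEI-coated MEA; dose day 0; record DIV 5/7/9/12, full media and compound exchange after DIV 5 and 9 recordings; compute well-mean firing rate AUC.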

Assay [11] in a line: CCTE_Shafer_MEA_dev_per_burst_spike_percent: CCTE's Neural Network Formation Assay for Percent of Spikes in a Burst, Shafer Lab (AID 2284032). The method in brief: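 Value is trapezoidal AUC over recordings on days 5, 7, 9 and 12 of the well-mean fraction of spikes falling in single-electrode bursts; rat cortical cultures exposed continuously from plating, treatment renewed DIV 5 and 9, fitted downward against DMSO.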

Assay [12] can be described thus: CCTE_Shafer_MEA_dev_burst_rate: CCTE's Neural Network Formation Assay for Burst Rate, Shafer Lab (AID 2284042). An outline of the steps:
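Developmental network assay measuring how 12-day exposure of rat cortical neuron cultures alters bursting on extracellular MEA recordings. Values are AUC of well-mean burst rate across four recording days, relative to DMSO vehicle.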

Assay [13] is described as follows: CCTE_Shafer_MEA_dev_per_burst_interspike_interval: CCTE's Neural Network Formation Assay for Burst Interspike Interval, Shafer Lab (AID 2284044). The method in brief:
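Mean interspike interval within single-electrode bursts, averaged over bursting electrodes, from rat cortical cultures on MEA plates recorded on days 5, 7, 9 and 12. Continuous compound exposure from plating; trapezoidal AUC fitted downward relative to DMSO.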

Assay [14] can be described thus: CCTE_Shafer_MEA_dev_active_electrodes_number: CCTE's Neural Network Formation Assay for Number of Active Electrodes, Shafer Lab (AID 2284040; active = hit-call score of the fitted dose curve at least 0.9, where 1 is the maximum). The method in brief:
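Counts electrodes per well firing at least 5 spikes/min, recorded on days 5, 7, 9 and 12 in rat cortical cultures dosed continuously from plating (treatment refreshed DIV 5, 9). Value is the area under the curve over recordings, fitted downward relative to DMSO.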

Assay [15] in a line: CCTE_Shafer_MEA_dev_bursting_electrodes_number: CCTE's Neural Network Formation Assay for Number of Bursting Electrodes, Shafer Lab (AID 2284043; active = hit-call score of the fitted dose curve at least 0.9, where 1 is the maximum). An outline of the steps: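 Rat cortical primary neurons, 48-well MEA, 16 electrodes/well; dosing DIV 0–12, re-dosed with full media change DIV 5, 9. Recordings DIV 5/7/9/12, AxIS adaptive spike detector; bursting electrode = ≥1 burst/2 min. AUC across days; loss of signal vs DMSO.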

The nature of assay [16]: CCTE_Deisenroth_AIME_384WELL_CTox_Active: Cytotoxicity Assessment (CTOX) in CCTE's 384-well Estrogen Receptor Transactivation Assay with AIME metabolic competence (metabolism positive), Deisenroth Lab (AID 2284037; active = hit-call score of the fitted dose curve at least 0.9, where 1 is the maximum;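 also: chemicals first conditioned 2 h by alginate-bound induced rat liver S9 before cells; activity means signal loss indicating cell death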). The method in brief:
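Chemicals pre-incubated 2 hours with alginate-immobilised phenobarbital/beta-naphthoflavone-induced male Sprague Dawley rat liver S9, then conditioned medium applied 24 hour to VM7Luc4E2 cells. Viability by fluorogenic protease substrate; 10-point series 0.002 - 200 uM.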

A short description of assay [17]: CCTE_Deisenroth_AIME_384WELL_CTox_Inactive: Cytotoxicity Assessment (CTOX) in CCTE's 384-well Estrogen Receptor Transactivation Assay without AIME metabolic competence (metabolism negative), Deisenroth Lab (AID 2284039; active = hit-call score of the fitted dose curve at least 0.9, where 1 is the maximum;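 also: cell viability via live-cell protease substrate cleaved to fluorescent probe; cells exposed 24 h to medium preincubated 2 h with alginate-water beads without S9; loss of fluorescence signal means loss of viability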). An outline of the steps:
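Fluorescence from a live-cell protease substrate, read after 24 h in VM7Luc4E2 cells, indicated viability. Test medium came from a 2 h AIME step without hepatic S9 (alginate-water microspheres); concentrations spanned 0.002 - 200 uM, single technical replicate per run.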

Records with an inconclusive call do not appear. More than one record can exist for a structure, and the calls need not agree. Activity calls are given as the source filed them. The calls were made as follows, unless noted: active = hit-call score of the fitted dose curve at least 0.9, where 1 is the maximum; inactive = score below 0.9.

As a reminder, the AC50 is the midpoint of the concentration-response curve, whichever way the signal moves.

Turning to `CCOC(=O)CC(SP(=O)(OC)OC)C(=O)OCC` (configuration not stated), the result in assay [1], in assay [2], in assay [3], in [4], in assay [5] and in [6] was inactive. Moreover, the molecule was classed as inactive in assay [7], in assay [8], in assay [9], in assay [10], in assay [11] and in [12]. Besides, in [13], the molecule was classed as inactive.

For `Nc1c(Cl)cc([N+](=O)[O-])cc1Cl`, the molecule was classed as inactive in [1], in [4], in assay [7] and in assay [8]. In addition, the AC50 is 30.2 µM (active) in [2]; 20 µM (active) in assay [3]; 37 µM (active) in assay [5]; 26 µM (active) in assay [6]; 32.8 µM (active) in assay [9].

Consider `FC(F)C(F)(F)OCC(Cn1cncn1)c1ccc(Cl)cc1Cl` (configuration not stated), for which the result in assay [1], in [2], in assay [3], in assay [4], in assay [5] and in assay [6] was inactive. For the same molecule, the molecule was called inactive in assay [7] and in [9]. Further, the AC50 in assay [8] was 23.8 µM (active).

Regarding `COc1cc(OC)nc(Sc2cccc(Cl)c2C(=O)O)n1`, the molecule was called inactive in assay [1], in assay [2], in assay [3], in [4], in assay [5] and in assay [6]. Moreover, the result in [7], in assay [8] and in assay [9] was inactive.

As for `CC(=NC#N)N(C)Cc1ccc(Cl)nc1`, the call in [1], in assay [2], in [3], in assay [4], in [5] and in [6] was inactive. The molecule was called inactive in [7], in assay [8], in assay [9], in assay [10], in assay [11] and in assay [14]. The molecule was classed as inactive in [12], in assay [15] and in assay [13].

With `COP(=O)(NC(C)=O)SC` (configuration not stated), the AC50 in assay [1] was 0.124 µM (active); in assay [2] it was 0.0544 µM (active); in assay [3], 0.792 µM (active); in [5] it was 0.299 µM (active); in assay [9] it was 0.804 µM (active). Also, the call in [1], in assay [2], in assay [3], in [4], in [5] and in assay [6] was inactive. For the same molecule, the molecule was called inactive in assay [7], in assay [8], in [9], in [10], in [11] and in assay [16]. In addition, the result in assay [17], in [14], in assay [12], in assay [15] and in assay [13] was inactive.

These data come from PubChem BioAssay (EPA / NIEHS).
